Reference: PubChem BioAssay AID720513 (Broad Institute, 2013)
The campaign covered roughly 2,100 compounds. About 480 (23%) were called active. Roughly 5% stayed inconclusive and do not appear here.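 The calls were made as follows: active = fitted curve reaches 40% activation at or below the top valid concentration, in every replicate test; inconclusive = replicate tests disagree on the call; inactive = the rest, including activity in the opposite direction.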 These entries were drawn from the full list. Entries with a potency or affinity are not part of this list.

Assay: activators raising PGC1a acetylation in cells, dose response, cell-based, cherry-picked samples, set 6 (AID 720513);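 also: cells made to overexpress flag tagged PGC1a plus GCN5 acetyltransferase by viral infection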
Conditions: U2OS PGC1a acetylation AlphaLISA, overnight, 0 = neutral, -100 = inhibitor control; series mostly up to 19.5 µM

outcome, inactive:
CN(C)C(=O)c1ccc(-c2ccc([C@H]3[C@H]4CN(C(=O)CC5CC5)CC(=O)N4[C@H]3CO)cc2)cc1
O=C(CCN1CCc2ccccc2C(c2ccccc2)C1)c1ccc2c(c1)OCCO2 (stereo unspecified)
O=C(O)c1ccc2c(c1)OCCCO2
CCC(C)NC(=O)c1ccc2c(SCC(=O)O)c3c(nc2c1)CCCC3 (stereo unspecified)
COc1cccc(C(=O)CSc2nnc(CNS(=O)(=O)c3ccc(C)cc3)n2C)c1
C[C@@H]1CN([C@@H](C)CO)C(=O)c2cc(NC(=O)CCCN(C)C)ccc2O[C@@H](C)CCCCO[C@@H]1CN(C)Cc1ccc(C(F)(F)F)cc1
Cn1c(=O)cc(OCCCC(=O)NC2CCCC2)c2ccccc21
CC1=CC=CC2=NC(=O)CC(C)(C(=O)N(CC(=O)NC3CCCC3)c3ccccc3C)N12 (stereo unspecified)
c1nc(NC2CCCCCC2)c2[nH]cnc2n1
O=C(Nc1cccc(F)c1)C1CCN(S(=O)(=O)c2cccc3nonc23)CC1
CCOc1cc(C)c(S(=O)(=O)N2CCCC2)cc1C
CCOc1ccc(S(N)(=O)=O)cc1-c1nc2c(C(C)(C)C)nn(C)c2c(=O)[nH]1
O=C(CC1CC1)N[C@@H]1CC[C@@H](CCNS(=O)(=O)c2ccc(Cl)cc2)O[C@@H]1CO
Cc1cccn2c(=O)c3cc(C(=O)NCc4ccco4)c(=N)n(CCc4ccccc4)c3nc12
O=C(NCc1ccco1)c1ccc(Cn2c(=O)c3ccccc3n(Cc3ccc(Cl)cc3)c2=O)cc1
Cc1ccc(S(=O)(=O)N2CCCC(C(=O)NCCC3=CCCCC3)C2)cc1 (stereo unspecified)
COc1ccc(CCNC(=O)c2ccc(Cl)cc2)cc1
COc1cccc(C(=O)NCCS(=O)(=O)N2CCN(C(=O)c3ccco3)CC2)c1
COc1ccc(S(=O)(=O)NCCC(=O)NCc2ccc(F)cc2)cc1
COc1ccc(CCNc2ccc(C(CC(N)=O)NC(=O)c3cc(C)cc(C)c3)cc2[N+](=O)[O-])cc1 (stereo unspecified)
CN(C[C@H]1N[C@@H](CO)[C@@H]1c1ccc(C2=CCCC2)cc1)C(=O)c1cccc(F)c1
Cc1ccsc1C(=O)Nc1cc(Cl)ccc1-n1cncn1
S=c1nc[nH]c2c1cnn2Cc1ccccc1
CCCC[C@@]1(C2CCCC2)Cc2cc(OCC(=O)O)c(Cl)c(Cl)c2C1=O
COC(=O)c1nn(-c2ccccc2)ccc1=O
CC(=O)N1/C(=C/c2ccc(N(C)C)cc2)C(=O)c2ccccc21
CC1CCCCC1NC(=O)C1CCN(C(=O)NC2CCCCC2)CC1 (stereo unspecified)
O=C1Nc2ccccc2N=C(c2ccccc2)C1N(Cc1ccc(F)cc1)C(=O)c1cccnc1 (stereo unspecified)
O=C(NCc1ccc2c(c1)OCO2)c1nc(S(=O)(=O)Cc2ccccc2)ncc1Cl
COc1ccc(NC(=O)/C(Cl)=C(/Cl)S(=O)(=O)Cc2ccccc2)cn1
N#CCSc1nnc(COc2ccc3ccccc3c2)o1
O=S(=O)(Nc1cccc(CCc2ccccn2)c1)c1ccc2ccccc2c1
C=C[C@H]1CN2CCC1C[C@H]2[C@H](O)c1ccnc2ccc(OC)cc12 (stereo partly specified)
CN1/C(=C\C(=O)c2oc3ccccc3c2N)C(C)(C)c2ccccc21
COC(C[C@H]1O[C@@H]1[C@H](O)[C@H](C)OCc1ccccc1)OC
Cc1nc(Nc2ccc(S(N)(=O)=O)cc2)sc1C(=O)Nc1ccccc1
COc1ccc2[nH]c(C(=O)O)c(NC(=O)c3ccccc3[N+](=O)[O-])c2c1
C[C@@H]1CN([C@H](C)CO)C(=O)CCCn2cc(nn2)CO[C@@H]1CN(C)C(=O)NC1CCCC1
CC(=O)Nc1nc(C)c(Oc2ccc(Cl)cc2)c(=O)[nH]1
CSc1nc2nccc(/C=C\c3ccccc3)n2n1
COc1ccc(C(=O)OCC(=O)NCc2ccc3c(c2)OCO3)cc1[N+](=O)[O-]
COC(=O)C(=Cc1ccc(OCc2ccc([N+](=O)[O-])cc2)c(OC)c1)C(=O)OC
CCCn1c(SC(C)C(=O)NCC2CCCO2)nc2cc(Cl)ccc2c1=O (stereo unspecified)
O=C(CSc1nc(O)cc(=O)n1-c1ccccc1)N1CCCCC1
C[C@@H]1CN([C@H](C)CO)S(=O)(=O)c2ccc(C3=CCCCC3)cc2O[C@H]1CN(C)Cc1ccccc1
Oc1ccc(C2CNCCc3c2cc(O)c(O)c3Cl)cc1 (stereo unspecified)
COC(=O)C1CCN(Cc2nnc(-c3ccccc3)o2)CC1
Cc1nc2ccccc2c(=O)n1NC(=O)c1ccc(Cl)c([N+](=O)[O-])c1
Cc1ccc2nc(SCC(=O)Nc3ccc(F)cc3)nc(=O)n2c1
CC(C(=O)OCn1nnc2ccccc2c1=O)N1C(=O)c2ccccc2C1=O (stereo unspecified)
O=C1C=CC2(C=C1)O[C@H](Cc1ccccc1)[C@@H](Cc1ccccc1)O2
CCOC(=O)C(CC)(CC)C(=O)/C=C/c1ccc(Br)cc1
CCOc1ccccc1CNC(=O)c1cc2oc3ccccc3c2n1C
CSCCC(NC(=O)c1ccc(Cl)cc1)C(=O)OCC(=O)Nc1cc(Cl)ccc1C (stereo unspecified)
Cc1cccc(NC(=O)CNC(=O)Cn2ncc(Cl)c(Cl)c2=O)c1C
CCOC(=O)c1cn(-c2ccccc2)nc1-c1cccnc1
COc1ccc2c([N+](=O)[O-])c(N3CCCC3)[nH]c2c1
COCCCNC1CS(=O)(=O)CC1O (stereo unspecified)
O=C(c1ccc2ccccc2c1)N1CCCC1
COc1ccc(N(C)S(=O)(=O)c2cccc(C(=O)Nc3ccc(-n4cnnn4)cc3)c2)cc1
COc1ccc(CCNC(=O)C(=O)NCC2CCCO2)cc1OC (stereo unspecified)
COc1ccc(CCNC(=O)COC(=O)c2ccco2)cc1OC
CCC(C)NCCOCCOc1ccc(C)cc1OC (stereo unspecified)
CCOC(=O)c1c(C)nc2sc3c(=O)n(-c4ccc(OC)cc4)cnc3c2c1-c1ccc(OC)cc1
C[C@H]1CN([C@@H](C)CO)C(=O)c2cc(C#Cc3ccccc3)cnc2O[C@H]1CN(C)C(=O)c1ccccn1
CC1CN(C2CCN(C(=O)c3cccc(Cl)c3)CC2)CC(C)O1 (stereo unspecified)
CCOC(=O)C1(CC2CCCCO2)CCN(C(=O)Nc2ccc(SC)cc2)CC1 (stereo unspecified)
O=C1c2ccccc2C(=O)N1c1ccc(Cc2ccncc2)cc1
Cc1ccc(CCC(=O)Nc2ccc(Cl)cc2)o1
Cc1ccc(NC(=O)CC2=NC(=O)C(CC(=O)Nc3ccccc3F)S2)cc1 (stereo unspecified)
O=C(O)C1CCCN1S(=O)(=O)c1ccc(Br)s1 (stereo unspecified) (tested in a mixture with another compound)
COCCNC(=O)CCc1c(C)nc2c(c(C)nn2-c2ccc(C)c(C)c2)c1C
C[C@H](CO)N1C[C@H](C)[C@@H](CN(C)Cc2cccnc2)Oc2cc(C3=CCCC3)ccc2S1(=O)=O
Cc1cc(C)n(C(=O)c2ccc([N+](=O)[O-])cc2N)n1
Cc1ccc(-c2cc(C(=O)N3CCOCC3)c3ccccc3n2)o1
COc1ccc(S(=O)(=O)Nc2ccccc2C)cc1C(=O)N1CCOCC1
O=C(N=Nc1c(O)[nH]c2ccccc12)c1cc(-c2cccs2)[nH]n1
COc1ccccc1NC(=O)/C=C1\SCC(=O)N1C
Oc1c(Cl)cc(CN2CCOCC2)c2cccnc12
COc1ccc2c3c([nH]c2c1)[C@H](CO)N(C(=O)c1ccncc1)CC31CN(C(=O)c2ccncc2)C1
Cc1nc(SCC(=O)NC2CCCC2)[nH]c(=O)c1C
Cc1ccc(Cl)c(Cn2cnc3c(cnn3C(C)(C)C)c2=O)c1F
C[C@H](CO)N1C[C@H](C)[C@@H](CN(C)C(=O)CCN2CCCCC2)Oc2ncc(C#Cc3ccccn3)cc2C1=O
Cn1nnnc1Sc1ncnc2scc(-c3cc4ccccc4o3)c12
Cc1ccc(N2C(=O)N(CC(=O)Nc3ccc(C)cc3[N+](=O)[O-])C(=O)C2C)cc1 (stereo unspecified)
CCc1ccc(NC(=O)Nc2ccncc2)cc1
CC(C)(C)NC(=O)C(=O)NNC(=O)c1cccc([N+](=O)[O-])c1
Cc1ccc(NC(=O)c2ccc(NCC3CCCO3)c([N+](=O)[O-])c2)cc1Cl (stereo unspecified)
O=C(CC(CC(=O)c1ccc(Br)cc1)c1cccnc1)c1ccc(Br)cc1
CC(C)(C)c1ccc(OCC(=O)NNC(=O)Nc2ccccc2)cc1
N#CC1=C(N)Oc2n[nH]c(-c3ccccc3)c2C1c1ccncc1 (stereo unspecified)
CN(CC(=O)NCC1CCCO1)S(=O)(=O)c1cc(Cl)ccc1Cl (stereo unspecified)
Cc1noc(C)c1CSc1nnc(-c2cccnc2)n1C1CCCCC1C (stereo unspecified)
C/C=C/c1ccc2c(c1)O[C@H](CN(C)C(=O)C1CC1)[C@H](C)CN([C@@H](C)CO)S2(=O)=O
CN(Cc1cnc2nc(N)nc(N)c2n1)c1ccc(C(=O)N[C@@H](CCC(=O)O)C(=O)O)cc1
Cc1ccc(S(=O)(=O)C(C#N)c2nc3ccccc3nc2N2CCCC2)cc1 (stereo unspecified)
CC(C)(C)OC(=O)N1CCCC(C(=O)Nc2cccc(C(=O)NCc3ccccc3)c2)C1 (stereo unspecified)
CCn1nnc(NC(=O)c2ccc(C(C)(C)C)cc2)n1
O=C(NCc1ccc2c(c1)OCO2)c1ccc(NC(=O)C2CCCO2)cc1 (stereo unspecified)
O=C1NC(Nc2nccs2)(C(F)(F)F)C(=O)N1CCc1ccccc1 (stereo unspecified)
CC(C)CC(NC(=O)c1ccc(Cl)cc1)C(=O)OCC(=O)c1ccc2c(c1)NC(=O)CO2 (stereo unspecified)
